Source: PubChem BioAssay (National Center for Advancing Translational Sciences (NCATS))
Rows were chosen to be rich in hits. Some 5.9% of all compounds tested hit in one or more screens of this group.
RORgamma inh = ROR gamma (mouse) transcription inhibition; P51450; Drosophila S2 Gal4-RORgamma UAS-luciferase reporter, 20 h; Potency, µM (top dose mostly 53.6 µM), hits mostly inhibitors; 310,000 tested, 5.4% active; AID 2551; further: nearly all actives have a fitted effect of over 60% in size
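Read-out: Photinus luciferase luminescence; inhibitors lower reporter signal. Insect Schneider cells with Gal4-ROR gamma fusion under metallothionein promoter, UAS reporter; 700 uM final copper sulfate induction, 20 hr, ambient temperature.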
GLP-1R inv ag = acts as inverse agonist at human GLP-1 receptor. P43220. HEK293 GLP-1R CRE-luciferase, luminescence, 24 h; GLP-1R form is constitutively active. Potency, µM (highest dose often 38.3 µM), actives largely listed as inhibitors. 410,000 tested, 1.6% active. AID 624417; further: nearly all actives have a fitted effect of over 55% in size
Target sequence (P43220 whole entry, looked up): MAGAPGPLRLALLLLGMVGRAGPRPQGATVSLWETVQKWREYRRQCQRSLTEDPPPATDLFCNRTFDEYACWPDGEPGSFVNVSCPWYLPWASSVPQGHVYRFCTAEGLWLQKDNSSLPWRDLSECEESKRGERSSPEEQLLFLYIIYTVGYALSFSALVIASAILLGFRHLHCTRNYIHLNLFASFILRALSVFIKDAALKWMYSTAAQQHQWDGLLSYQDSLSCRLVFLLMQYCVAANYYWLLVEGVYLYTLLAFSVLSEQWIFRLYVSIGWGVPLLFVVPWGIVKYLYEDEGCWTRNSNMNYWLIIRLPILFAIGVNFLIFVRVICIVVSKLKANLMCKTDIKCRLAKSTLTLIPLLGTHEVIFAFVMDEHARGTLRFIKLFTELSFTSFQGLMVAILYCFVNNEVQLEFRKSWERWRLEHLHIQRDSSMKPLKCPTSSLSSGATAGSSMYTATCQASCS
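Using stably transfected HEK293 (constitutively active GLP-1R, cAMP-luciferase reporter), compounds were incubated 24 hr and luciferase measured by luminescence.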
GLP1R ag = GLP-1 receptor (human) agonism | HEK293 GLP-1R CRE-luciferase, luminescence, 4-6 h; cells express a hypersensitive GLP-1R form | Potency, µM (titrated, usually from 45.6 µM), usual class: activators | 380,000 tested, 0.007% active
VP16 counter = Gal4-VP16 reporter inhibition counter-screen. Drosophila S2 Gal4-VP16 UAS-luciferase, luminescence, 20 h. Potency, µM (series often up to 53.6 µM), hits mostly inhibitors. 310,000 tested, 3.5% active. AID 2546;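 further: Gal4-VP16 expression switched on by copper sulfate through the metallothionein promoter; nearly all actives have a fitted effect of over 50% in size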
HEK293 tox = cytotoxicity counter-screen for GLP-1 receptor inverse agonists; HEK293 cAMP-luciferase reporter cells, luminescence, 24 h; Potency, µM (doses to about 38.3 µM), usual class: inhibitors; 410,000 tested, 0.13% active;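 further: loss of luciferase light is scored as toxicity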
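A 23 nL compound transfer followed 12 hours of cell culture at 37 deg C; exposure then lasted 24 hr. Luciferase assay detection reagent was dispensed and plates read for luminescence after a 12 min room-temperature wait.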
Numbers stand for hits; i = inactive; ? = inconclusive; nt = no result given; [ ] = remark or other dose. The call rests on the fitted dose curve; in most records, active means well fitted curve in the direction sought with a large enough effect; inconclusive means small, poorly fitted or top-dose-only effect, or another doubt; inactive means no such curve, though single readings can be large; an effect the other way counts as inactive or inconclusive.

SMILES	RORgamma inh	GLP-1R inv ag	GLP1R ag	VP16 counter	HEK293 tox
Cc1cc(C)c2nc3sc(C(=O)N4CCOCC4)c(N)c3cc2c1	10µM	?	i	?	i
CC(c1ccco1)N(C(=O)COc1ccc(Cl)cc1Cl)c1ccccn1 (configuration not stated)	?	i	i	11.2µM	i
CCOc1ccc(C(=O)C(C)OC(=O)C2CCN(c3ccc(C(F)(F)F)cn3)CC2)cc1 (configuration not stated)	nt	8.91µM	i	nt	i
CCN(CC)CCOC(=O)c1ccc(NC(=O)c2cc3c(s2)-c2ccccc2OC3)cc1	nt	?	i	nt	i
O=C(CCCSc1nc(-c2ccco2)cc(C(F)(F)F)n1)Nc1ccc2c(c1)OCO2	i	10µM	i	i	i
O=c1[nH]c(S)nc2sc3c(c12)CCCC3	13µM	i	i	i	i
Cc1c(Cl)cccc1NC(=S)NCc1ccc(Cl)cc1	nt	?	i	nt	?
CCOc1ccc(C(=O)Nc2cccc(C(=O)O)c2C)cc1Cl	i	?	i	1.58µM	i
O=C(CSc1nc2ccccc2s1)N1c2ccccc2Sc2ccc(Cl)cc21	i	i	i	i	i
COc1ccc(-n2c(C)cc(C(=O)COC(=O)Cc3n[nH]c(=O)c4ccccc34)c2C)cc1	i	?	i	?	i
C=CCn1c(-c2ccc(=O)n(Cc3ccccc3)c2)n[nH]c1=S	i	nt	nt	i	nt
CSc1cnn(Cc2ccccc2)c(=O)c1SCc1ccccc1	0.562µM	?	i	2.51µM	i
COc1ccc(NC(=O)CC2C(=O)N(Cc3ccco3)C(=S)N2C(C)C)cc1 (configuration not stated)	?	10µM	i	i	i
CCN(CC)C(=S)SCC(=O)Nc1nc(=O)c2ccccc2s1	?	i	i	11.2µM	i
COC(=O)N/N=C\c1c(C)[nH]n(-c2ccccc2)c1=O	11µM	i	i	?	i
CCN(CC)c1ccc(/C=N/NC(=O)c2c(Cl)c(C)nn2C)cc1	5.6µM	i	i	?	i
COc1ccc(NC(=O)/C(Cl)=C(/Cl)S(=O)Cc2ccc(Cl)cc2)cn1 (configuration not stated)	0.79µM	?	i	2.8µM	?
C/C(=N\NC(=S)NC1CCCCC1)c1ccc(OC(F)F)cc1OC(F)F	?	?	i	?	?
N=c1n(CC(=O)c2ccc(Br)s2)c2ccccc2n1Cc1ccccc1	10µM	?	i	14.1µM	?
C=CCOc1ccc(C(=O)/C=C2/C(=O)Nc3ccccc32)cc1	?	?	i	i	i
C=CC(=O)N1C/C(=C/c2ccccc2)C(=O)/C(=C\c2ccccc2)C1	nt	4.5µM	i	nt	?
Cc1ccc(OCc2nc(-c3ccc(C(=O)N4CCN(c5cc(Cl)ccc5C)CC4)cc3)oc2C)cc1	nt	?	nt	nt	i
Clc1c(CSc2nc3ccccc3o2)nc2ccccn12	?	?	i	7.1µM	i
O=C(O)c1ccccc1/C=N/NC(=S)NCc1ccccc1	i	i	i	i	i
CCOc1ccccc1N1CN(CC)CNC1=S	?	i	i	i	i
SMILES	RORgamma inh	GLP-1R inv ag	GLP1R ag	VP16 counter	HEK293 tox
O=C1Nc2ccccc2C1Cc1ccccc1 (configuration not stated)	i	i	?	i	i
S=C(Nc1ccccc1)Nc1ccc(Cl)cn1	i	?	i	i	?
Cc1c(Cl)cccc1NC(c1ccc(F)cc1)c1nnc(-c2ccccc2)o1 (configuration not stated)	nt	8.9µM	nt	nt	i
Cc1cccc(NC(=S)NCc2ccc3c(c2)OCO3)c1	11µM	i	i	16µM	i
Cc1ccccc1OCC(=O)N/N=C/c1cc2ccccc2nc1Cl	i	i	i	i	i
CNC(=O)c1[nH]cnc1C(=O)Nc1ccc(OC)cc1	5.6µM	i	i	i	i
CC(C)(C)c1cc(C(=O)N/N=C/c2ccc(F)cc2)n(-c2ccccc2)n1	i	i	i	i[0.365 µM]	i
FC(F)c1nc2nc(Cl)c(Cl)nc2[nH]1	nt	14.1µM	i	nt	i
COc1ccc(NC(=O)c2cc(OCCCN(C)C)nn2Cc2ccccc2)cc1	i	nt	nt	i	nt
CCNC(=S)N/N=C/c1c(C)nn(-c2cccc(Cl)c2)c1Cl	1.4µM	?	i	3.5µM	i
COc1ccc(/C=N\NC(=O)c2ccccc2)cc1COc1ccc(F)cc1	18µM	7.9µM	i	11µM	i
COc1cc(C2NC(=O)C(C#N)=C(S)N2c2ccccc2)ccc1OC(C)C (configuration not stated)	10µM	i	i	?	i
COCCn1c(=O)c(-c2cn(C)c3ccccc23)nc2cnc(N3CCNCC3)nc21	i	nt	nt	i	nt
CCCCCN1CSC(=S)N(Cc2ccccc2)C1	10µM	12.6µM	i	17.8µM	?
COc1ccc(C(=O)N/N=C/c2ccc(OC)c(COc3ccc(F)cc3)c2)cc1	i	10µM	i	i	i
CCOc1ccc(NC(=S)N(CCOC)C(C)c2cccnc2)cc1 (configuration not stated)	11.2µM	i	i	i	i
C#CCN(C[C@@H]1[C@@H](OC(=O)NCC2CCCCC2)[C@@H](OC(=O)NCC2CCCCC2)Cn2c(=O)ccc(=O)n21)S(=O)(=O)c1ccc(C)cc1	nt	2.5µM	i	nt	?
Cc1ccc(C2CC(=O)Oc3cc(C)c(Cl)c(C)c32)cc1 (configuration not stated)	i	nt	nt	?	nt
CC[C@H](C)[C@@H](NC(=O)O[C@@H]1C(=O)c2ccc(OC)cc2O[C@H]1c1cccc(C(F)(F)F)c1)C(=O)OC	i	nt	nt	i	nt
CCNc1ncc2nc(-c3ccccc3)c(=O)n(C[C@H]3CCCO3)c2n1	i	nt	nt	i	nt
